The source made the active and inactive calls. How the source made its calls: active means hit-call score of the fitted dose curve at least 0.9, where 1 is the maximum; inactive means score below 0.9.

Cellular tumor antigen p53 (Homo sapiens), sequence (P04637 whole entry, looked up): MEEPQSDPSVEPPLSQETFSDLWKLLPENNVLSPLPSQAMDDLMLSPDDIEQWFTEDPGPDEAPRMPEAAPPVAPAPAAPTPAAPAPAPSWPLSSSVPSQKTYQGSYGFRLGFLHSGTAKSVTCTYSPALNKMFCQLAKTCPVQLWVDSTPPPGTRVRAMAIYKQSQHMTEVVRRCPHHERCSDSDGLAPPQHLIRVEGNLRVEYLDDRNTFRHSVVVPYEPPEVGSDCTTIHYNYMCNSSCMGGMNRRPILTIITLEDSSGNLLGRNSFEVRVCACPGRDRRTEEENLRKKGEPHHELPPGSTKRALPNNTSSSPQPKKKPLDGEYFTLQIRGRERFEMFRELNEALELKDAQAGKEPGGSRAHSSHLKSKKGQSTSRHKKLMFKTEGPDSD

The target of the test is Cellular tumor antigen p53 (Homo sapiens) (UniProt P04637). The test can be described thus: ATG_p53_CIS: Attagene CIS-FACTORIAL HepG2 Assay for human p53 Transcription Factor (AID 2282994). The note with it: HepG2 p53 cis-element reporter, Attagene mRNA; actives raise or lower the signal. As for the experimental part:
ATG_CIS is a cell-based, multiplexed-readout assay that uses HepG2, a human liver cell line, with measurements taken at 24 hours after chemical dosing in a 24-well plate.ATG_p53_CIS is one of 52 assay component(s) measured or calculated from the ATG_CIS assay. It is designed to make measurements of mRNA induction, a form of inducible reporter, as detected with fluorescence intensity signals by Reverse transcription polymerase chain reaction (RT-PCR) and Capillary electrophoresis technology.Data from the assay component ATG_p53_CIS was analyzed into 1 assay endpoint. This assay endpoint, ATG_p53_CIS, was analyzed with bidirectional fitting relative to DMSO as the negative control and baseline of activity. Using a type of inducible reporter, measures of mRNA for gain or loss-of-signal activity can be used to understand the reporter gene at the transcription factor-level as they relate to the gene TP53. Furthermore, this assay endpoint can be referred to as a primary readout, because this assay has produced multiple assay endpoints where this one serves a reporter gene function. To generalize the intended target to other relatable targets, this assay endpoint is annotated to the dna binding intended target family, where the subfamily is tumor suppressor.
Human liver HepG2 cells are transiently transfected with multiple reporter transcription units (MRTUs) in 6-well plates using FuGene 6 reagent (Roche; 3 ml FuGene/1 mg DNA). The MRTU constructs are regulated by a cis-regulating element (promoter). […] A major difference between the CIS and TRANS system is that in CIS activities of endogenous TFs are measured, whereas the TRANS assay evaluates changes in activities of exogenous, chimeric NR-Gal4 proteins. […] At the end of 24 hour incubation, total RNA was isolated using TriZol reagent (Invitrogen). The isolated RNA is then reverse-transcribed using oligo(dT) primer and Mo-MLV reverse transcriptase (Invitrogen) with DNAse I (Ambion) treatment for 30 min. The one-tenth of the produced cDNA was amplified by PCR using Taq DNA polymerase (Invitrogen) and two reporter sequence-specific primers. The PCR products were fluorescently labeled by primer extension with 6-arboxyfluorescein (6-FAM) 5'-labeled reporter sequence-specific primer (2 min at 95 C, 20 s at 68 C and 10 min at 72 C) and these products were digested with 5U of HpaI (New England Biolabs) for 2h at 37 C. The fragments were purified using Qiaquick PCR columns (Qiagen), analyzed on an ABI 3130xL genetic analyzer (Applied Biosystems) with peak positions identified by using a set of X-rhodamine (ROX)-labeled MapMarker1000 molecular weight standards (BioVentures). The raw capillary electrophoresis data was processed using Attagraph software (Attagene).
Consider `CCC1(c2ccccc2)C(=O)N=C(O)NC1=O` (stereo not given), for which the outcome was inactive.

In the case of `CC(C)(C)OOC(C)(C)C`, the compound was called inactive.

On to `Nc1ccc2ccccc2c1`, for which the call was inactive.

Regarding `OCC(F)(F)OC(F)(F)C(F)(F)OC(F)(F)CO`, the result was inactive.

Take `Nc1ccc([N+](=O)[O-])cc1Cl`: the call was inactive.

As for `c1cc2c3c(cccc3c1)CC2`, the result was inactive.

In the case of `Nc1ccc(Cl)cc1`, the compound was called inactive.

Regarding `COP(=O)(CCC(=O)NCO)OC`, the call was inactive.

On to `Cc1ccc(N)cc1N`, for which the compound was called inactive.

Consider `C=CC(=O)OCC(F)(F)C(F)F`, for which the concentration at half-maximal activity (AC50) is 206 µM (active).

In the case of `Oc1ccccc1Br`, the outcome was inactive.

Take `CCN(CC)C1CCCCC1`: the compound was classed as inactive.

As for `O=NN1CCCC1`, the compound was classed as inactive.

Consider `O=C(CBr)OCc1ccccc1`, for which the call was inactive.

For `O=S(=O)(c1ccc(O)cc1)c1ccc(O)cc1`, the result was inactive.

Turning to `CC(O)C#N` (stereo not given), the result was inactive.

As for `CC1=C(C(=O)Nc2ccccc2)S(=O)(=O)CCO1`, the AC50 is 58 µM (active).

Consider `Cc1c([N+](=O)[O-])cc2c(c1[N+](=O)[O-])C(C)(C)CC2(C)C`, for which the result was inactive.

`O=P1(N(CCCl)CCCl)NCCCO1` (stereo not given): the compound was classed as inactive.

As for `Cc1cccc(N)c1`, the call was inactive.

Turning to `N#C/C=C/c1ccccc1`, the result was inactive.

Take `c1ccc(OP(Oc2ccccc2)Oc2ccccc2)cc1`: the compound was classed as inactive.

For the compound `CCCCC(CC)COC(=O)c1c(Br)c(Br)c(Br)c(Br)c1C(=O)OCC(CC)CCCC` (stereo not given), the compound was classed as inactive.

Regarding `Cc1ccc2c(c1N)C(=O)c1ccccc1C2=O`, the call was inactive.

With `CC(C)CBr`, the call was inactive.

Take `CCOP(=S)(OCC)SCn1nnc2ccccc2c1=O`: the compound was called inactive.

Consider `Clc1ccc(Oc2ccccc2)cc1`, for which the compound was classed as inactive.

For the compound `O=C(O)C(F)(OC(F)(F)C(F)(F)C(F)(F)F)C(F)(F)F` (stereo not given), the compound was classed as inactive.

Regarding `ClC(Cl)=C(c1ccc(Cl)cc1)c1ccccc1Cl`, the result was inactive.

As to `O=c1[nH]c2ccccc2c(=O)o1`, the outcome was inactive.

For the compound `OCC(F)(F)OC(F)(F)C(F)(F)OC(F)(F)C(F)(F)OC(F)(F)CO`, the AC50 was 29.8 µM (active).

Regarding `CC(=O)c1ccc(-c2ccccc2)cc1`, the compound was called inactive.

Take `O=C(O)C=CC(F)(C(F)(F)F)C(F)(F)F`: the result was inactive.

As for `O=[N+]([O-])c1cc(Cl)ccc1Cl`, the result was inactive.

Regarding `Cc1ccc(O)cc1C`, the outcome was inactive.

Turning to `Cc1cc(C)c(C(=O)P(=O)(c2ccccc2)c2ccccc2)c(C)c1`, the outcome was inactive.

`CCOP(=S)(OCC)SCS(=O)(=O)CC`: the result was inactive.

With `N#Cc1c(-c2ccc(Cl)cc2)[nH]c(C(F)(F)F)c1Br`, the outcome was inactive.

Take `C=C(C)C(=O)OCC1CO1` (stereo not given): the call was inactive.

Take `CCN(CC)c1ccccc1`: the outcome was inactive.

A word on the AC50: it is the midpoint of the concentration-response curve, whichever way the signal moves.
